SENP8 block-1 = SENP8 (human) protease inhibition | recombinant SENP8, Nedd8 substrate fluorescence | inhibition, % at 20 µM | 360,000 tested, 0.64% active | AID 602440; in the data active means inhibition mostly above about 40%, no sharp cut-off; inactive means mostly below about 27%
Target sequence (Q96LD8 whole entry, looked up): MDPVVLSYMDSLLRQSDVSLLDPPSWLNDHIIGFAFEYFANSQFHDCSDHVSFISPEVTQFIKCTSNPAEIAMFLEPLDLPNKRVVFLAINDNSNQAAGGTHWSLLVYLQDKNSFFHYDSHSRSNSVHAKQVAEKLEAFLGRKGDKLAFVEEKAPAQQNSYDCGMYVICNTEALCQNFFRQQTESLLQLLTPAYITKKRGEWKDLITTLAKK
Platelet DG rel = modulates dense granule release in human platelets | human platelet-rich plasma, SFLLRN dense granule ATP release, luminescence | inhibition, %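 (compounds screened at 7.5 µM in platelet-rich plasma)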 | 300,000 tested, 0.22% active | AID 1663;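 active means mean replicate score, as percent of positive control, at or above 50; inconclusive means mean below 50 but at least one replicate at or above 50; inactive means mean and every replicate below 50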
SENP7 block = inhibitors of human SENP7 protease; 330,000 tested, 1.5% active; recombinant SENP7, Z-RLRGG-aminoluciferin luminescence, 40 min; inhibition, % at 5 µM; AID 434973;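 active means inhibition above about 50% at the single test dose, limit read from the data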;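 further: plate controls were DMSO with enzyme for no effect and no enzyme buffer wells for full effect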
SENP8 block-2 = blocks the human protease SENP8; 330,000 tested, 1.2% active; purified SENP8, Z-RLRGG-aminoluciferin cleavage, luminescence; inhibition, % at 10 µM; Q96LD8; in the data active means inhibition above about 50%
SENP6 inh = SENP6 protease inhibition. Recombinant SENP6 catalytic domain, aminoluciferin luminescence. inhibition, % at 10 µM. AID 2599. 330,000 tested, 1.8% active. Q9GZR1;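 active means inhibition above about 50% at the single tested dose, limit read from the data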;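 further: plate controls were DMSO wells with enzyme for no effect and DMSO wells lacking enzyme for full effect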
Target sequence (Q9GZR1 628-1112 limits assumed): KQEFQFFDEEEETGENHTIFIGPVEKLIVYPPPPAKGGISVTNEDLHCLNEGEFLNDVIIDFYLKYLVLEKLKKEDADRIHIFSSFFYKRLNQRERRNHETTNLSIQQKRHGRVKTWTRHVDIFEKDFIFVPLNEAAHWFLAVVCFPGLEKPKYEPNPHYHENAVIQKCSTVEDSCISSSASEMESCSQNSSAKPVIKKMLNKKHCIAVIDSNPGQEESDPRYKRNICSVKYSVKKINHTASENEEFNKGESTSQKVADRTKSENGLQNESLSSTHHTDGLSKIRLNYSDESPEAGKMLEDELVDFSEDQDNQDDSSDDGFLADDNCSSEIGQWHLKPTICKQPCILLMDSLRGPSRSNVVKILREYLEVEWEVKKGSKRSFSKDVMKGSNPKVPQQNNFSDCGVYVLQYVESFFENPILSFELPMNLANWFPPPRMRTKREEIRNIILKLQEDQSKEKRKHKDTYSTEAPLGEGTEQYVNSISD
SENP8 inh conf = SENP8 (human) inhibition, single concentration confirmation | shares compounds with SENP8 block-1 | purified SENP8, Nedd8-AMC/pro-Nedd8 cleavage fluorescence, 30 min | inhibition, % at 25 µM | 1,400 tested, 15% active | AID 624319; in the data active means inhibition mostly above about 39%, no sharp cut-off; inactive means mostly below about 34%
* = called active by the depositor; ? = inconclusive; / = no result given. In the library only some 2.4% were active in any assay of this set; here they are far more common.

SMILES | SENP8 block-1 | Platelet DG rel | SENP7 block | SENP8 block-2 | SENP6 inh | SENP8 inh conf
COC(=O)c1cc(=O)nc(NN=C2c3ccccc3-c3ccccc32)s1 | 38.3* | / | / | / | / | 24.8
O=C(NC1CCCCC1)Oc1ccccc1 | 40.3* | -14.7 | -8.8 | -11.1 | -7.2 | 9.8
O=C(NCCN1CCC(n2c(=O)[nH]c3ccccc32)CC1)N1c2ccccc2Sc2ccccc21 | 12.1 | / | / | / | / | /
Cc1[nH][nH]c(=O)c1C(c1ccc(-c2ccccc2C(=O)O)o1)c1c(C)[nH][nH]c1=O | 49.4* | 2.2 | / | / | / | 37.8*
CC(Nc1ccc(S(=O)(=O)N2CCN(C)CC2)cc1[N+](=O)[O-])c1ccccc1 (centres undefined) | 13.4 | / | 5.9 | 7.9 | 0.1 | /
S=C(Nc1ccc2c(c1)OCO2)Nc1ccc2c(c1)OCO2 | 52.8* | 16.2 | 7.5 | 4.9 | 36.8 | 21.2
OCc1ccccc1O[C@@H]1O[C@H](CO)[C@@H](O)[C@H](O)[C@H]1O | 48.9* | -1.6 | -2.7 | 1.7 | -2.8 | 3.2
Nc1nc2ccc(C(=O)Nc3ccc(N4CCOCC4)cc3)cc2s1 | -29.6 | / | 6.2 | 5.5 | 0.8 | /
N#CC(C#N)=c1ccc2c(c1)N1C3=C(CCCC3)CC3CCCCC31N=2 (centres undefined) | 42.8* | -1.0 | 18.9 | 24.6 | 21.3 | 7.1
COc1ccc2c(c1)C(=O)N(c1ccccc1OC)C(=O)C2 | 69.4* | -2.1 | -17.4 | -0.8 | -2.7 | 38.2*
COc1ccc(Cl)cc1-c1cc(C(=O)Nc2ccc(C(C)(C)C)cc2)[nH]n1 | 11.9 | / | / | / | / | /
Cc1ccc(NC(=S)N/N=C/c2ccc(OCCC(C)C)cc2)c(C)c1 | 41.2* | -1.8 | -7.6 | -10.3 | -13.1 | 18.4
O=C(Nc1ccc(O)cc1)C1CC=CCC1 (centres undefined) | 41.2* | -0.2 | 1.6 | -1.6 | 4.7 | 49.0*
C[n+]1cccc(O)c1SCc1ccccc1 | 11.6 | -8.5 | 17.7 | -13.4 | 8.5 | /
CCn1cnnc1SCC(=O)Nc1ccccc1C(=O)NC1CC1 | 9.3 | / | 3.2 | -2.2 | -4.5 | /
O=C(O)C1CCN(c2c([N+](=O)[O-])cc(C(F)(F)F)cc2[N+](=O)[O-])CC1 | 9.7 | 1.0 | 3.7 | -2.1 | 3.6 | /
CC(C)[C@H](NC(=O)OC(C)(C)C)c1cc(C(=O)N[C@@H](C)c2ccccc2)c(N)s1 | -2.6 | / | / | / | / | /
CCNC(=S)NNc1ccccc1 | 42.6* | -3.9 | -0.5 | 2.9 | -0.1 | 1.6
CN(N=O)c1ccc(C=C2C=Cc3ccccc32)cc1 | 50.7* | / | / | / | / | 3.0
CN(C)S(=O)(=O)c1ccc(F)c(C(=O)Nc2ccccc2C(=O)NC2CC2)c1 | -2.1 | / | 3.5 | 1.7 | -8.3 | /
O=[N+]([O-])c1cc(C(F)(F)F)cc([N+](=O)[O-])c1N1CCN(S(=O)(=O)c2ccccc2)CC1 | 40.4* | 0.5 | 0.4 | -4.2 | -5.9 | 10.4
Cc1ccc(OC(=O)c2ccc3nc(C)sc3c2)cc1 | / | 4.4 | 2.3 | 2.4 | -12.8 | /
O=C1C=CC(=O)N1CCNc1ncc(C(F)(F)F)cc1Cl | 17.5 | 12.5 | -2.9 | -9.1 | -14.9 | /
COc1cc(/C=C(\C#N)c2nc3ccccc3[nH]2)cc(Br)c1OCc1ccccc1 | -295.4 | 19.2 | -1.3 | -0.6 | 11.5 | /
O=C1CC(CC(=O)N/N=C/c2ccccc2[N+](=O)[O-])=NN1 | 40.4* | -3.0 | 11.4 | -0.2 | 11.1 | 12.8
SMILES | SENP8 block-1 | Platelet DG rel | SENP7 block | SENP8 block-2 | SENP6 inh | SENP8 inh conf
Cc1ccc(S(=O)(=O)N[C@@H](CC(C)C)C(=O)N2CCC(C(=O)N[C@@H](Cc3ccccc3)C(=O)O)CC2)cc1 | 64.6* | -1.2 | -5.8 | 3.1 | 10.5 | 7.2
O=C(COC(=O)Cn1cnc2ccccc21)Nc1cc(S(=O)(=O)N2CCOCC2)ccc1Cl | 8.8 | 5.8 | -3.6 | -4.5 | 2.4 | /
CC(C)CCn1c(O)c(N=Nc2ccccn2)c2ccccc21 | 0.3 | -3.4 | -13.7 | -12.9 | -8.2 | /
COC(CNC(=O)c1c[nH]c2ccc(S(=O)(=O)N(C)c3ccc(F)cc3)cc2c1=O)OC | -104.1 | 8.6 | -4.4 | -6.4 | 1.8 | /
NS(=O)(=O)c1ccc2nc(-c3ccccc3)c(-c3ccccc3)nc2c1 | -162.7 | 6.1 | 0.6 | 9.4 | -19.4 | /
c1ccc(CC2CCN(C(c3cccs3)c3nnnn3C3CCCC3)CC2)cc1 (centres undefined) | 12.1 | 2.2 | 7.3 | -1.9 | -0.2 | /
O=C(NCCCN1CCOCC1)c1sc2cc(Cl)ccc2c1Cl | 11.8 | -0.6 | -5.3 | -3.6 | -24.0 | /
Cc1ccc(C(=O)C(C)OC(=O)CCN=C2NS(=O)(=O)c3ccccc32)cc1 (centres undefined) | 45.9* | -12.9 | 0.8 | -8.0 | -12.9 | -4.1
CCOc1ccc(NC(=S)Nc2ccc3nsnc3c2)cc1 | 43.3* | -1.4 | -5.4 | -7.8 | -25.5 | 38.8
CCc1cc(=O)oc2c3c(cc(OCC(=O)NCc4ccco4)c12)OC(C)(C)CC3 | -196.8 | 0.7 | 11.3 | -7.8 | 0.8 | /
CCn1c(SCc2cccc(C(=O)O)c2)nnc1-c1ccccc1 | 48.1* | ? | 0.8 | 0.2 | -2.3 | 22.0
O=C(Nc1c(-c2ccccc2)[nH][nH]c1=O)c1ccco1 | 64.2* | / | / | / | / | 17.6
COc1ccc(C(=O)Nc2ccc3c(c2)C(=O)c2ccccc2C3=O)cc1OC | 19.6 | 20.0 | 5.5 | 4.8 | -12.1 | /
O=C(CCCN1C(=O)C(c2ccccc2)Oc2cccnc21)Nc1cccc(F)c1 (centres undefined) | 15.4 | -6.0 | 3.0 | 8.6 | -0.8 | /
O=C1c2ccc3c4c(ccc(c24)C(=O)N1c1cccc(O)c1)C(=O)N(c1cccc(O)c1)C3=O | 46.0* | 6.5 | 19.4 | 6.0 | 22.5 | 46.5
Cc1cccc(N2C(=O)C(Cl)=C(N3CCOCC3)C2=O)c1 | 46.1* | 12.5 | -12.3 | -4.3 | -0.1 | 2.0
O=c1cc(CO)[nH]cc1OCc1ccccc1 | 45.9* | 6.1 | -2.3 | -4.7 | -15.6 | 12.1
O=C(O)CCCCNS(=O)(=O)c1ccc(Cl)c(C(F)(F)F)c1 | 42.5* | -1.0 | -1.3 | -4.9 | -5.4 | 8.1
O=C(Nc1c(-c2ccc(Cl)cc2)[nH][nH]c1=O)c1ccc(Br)cc1 | 43.3* | / | / | / | / | 24.5
CCn1cc(CN2CCCC(CNS(=O)(=O)c3cccc4cccnc34)C2)cn1 (centres undefined) | 2.7 | 0.9 | 4.6 | -6.3 | -9.5 | /
Cc1cccc(NC(=O)CNC(=O)CN2C(=O)NC3(CCc4ccccc43)C2=O)c1C (centres undefined) | 5.0 | / | -6.3 | -9.5 | -21.7 | /
N/C(=N\OC(=O)COc1ccc(Br)cc1Cl)c1ccncc1 | 15.3 | / | / | / | / | /
Cc1ccc2nc(C(C)(C)C)c(Cc3ccsc3)n2c1 | -22.4 | / | / | / | / | /
Cc1ccc(C(=O)O/N=C\c2ccc(N3CCCCC3)c([N+](=O)[O-])c2)cc1 | 47.6* | 9.2 | -6.0 | 3.4 | -13.0 | 12.9
CSc1ncccc1C(=O)Nc1ncc(C)s1 | 7.4 | -0.8 | -6.5 | -10.0 | -7.6 | /
CN(C)c1ccc(C=NNc2ccccn2)c(Cl)c1 | -474.5 | / | / | / | / | /
NC(=NC1CCCCC1)c1ccc([N+](=O)[O-])cc1 | 41.7* | / | 3.3 | 7.6 | -7.0 | 5.3
O=C1c2cccc3cccc(c23)C(=O)C1(O)O | 51.7* | -2.8 | -2.6 | 9.4 | 16.8 | 40.5
